Experimental data published in PubChem BioAssay AID1159580 (chemical genetic matrix, 2015).
In all, about 5,500 compounds went through this assay and about 2,000 (36%) were called active. Not shown: some 18% with an inconclusive outcome. Cut-off read from the data, not from the text of the source: active = normalized growth mostly below about 0.91 (no sharp cut-off); inconclusive = no clear call, values can overlap the other calls; inactive = mostly above about 0.92. Some of the results follow.

Assay: chemical genetic growth profiling, strain panel (AID 1159580);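 note: tested at 20 µM; growth read once vehicle control cultures reached saturation at 30 °C; 1 = growth at the plate median or of vehicle wells; lower values mean less growth of the strain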
Settings: growth OD

Measured: normalized growth

CC(=O)/C=C\[C@@H]1[C@@]2(C)CCCC(C)(C)C2CC[C@@]1(C)O (some centres not stated)
inactive: S. cerevisiae deletion strains, locus YJR075W, strain HOC1, active compounds read low 0.982 | S. cerevisiae deletion strains, locus YKL009W, strain mrt4, active compounds read low 0.97 | S. cerevisiae deletion strains, locus YKL068W, active compounds read low 0.984 | S. cerevisiae deletion strains, locus YKL085W, strain MDH1 (second series), active compounds read low 0.977 | S. cerevisiae deletion strains, locus YKL085W, strain MDH1, active compounds read low 0.977 | S. cerevisiae deletion strains, locus YKL160W, strain elf1, active compounds read low 0.963 | S. cerevisiae deletion strains, locus YKL190W, strain CNB1, active compounds read low 0.964 | S. cerevisiae deletion strains, locus YKR001C, strain vps1, active compounds read low 0.975 | S. cerevisiae deletion strains, locus YKR026C, strain gcn3, active compounds read low 0.979 | S. cerevisiae deletion strains, locus YKR091W, strain srl3, active compounds read low 0.975 | S. cerevisiae deletion strains, locus YLL001W, strain dnm1, active compounds read low 1.01 | S. cerevisiae deletion strains, locus YLL026W, active compounds read low 0.991 | S. cerevisiae deletion strains, locus YLL041C, strain sdh2, active compounds read low 0.968 | S. cerevisiae deletion strains, locus YLR027C, strain aat2, active compounds read low 0.982 | S. cerevisiae deletion strains, locus YLR039C, strain RIC1, active compounds read low 0.846 | S. cerevisiae deletion strains, locus YLR058C, strain SHM2, active compounds read low 0.958 | S. cerevisiae deletion strains, locus YLR102C, strain apc9, active compounds read low 0.973 | S. cerevisiae deletion strains, locus YLR113W, strain HOG1, active compounds read low 0.951 | S. cerevisiae deletion strains, locus YLR221C, strain rsa3, active compounds read low 1.01 | S. cerevisiae deletion strains, locus YLR258W, strain gsy2, active compounds read low 0.981 | S. cerevisiae deletion strains, locus YLR262C, strain YPT6 (second series), active compounds read low 0.939 | S. cerevisiae deletion strains, locus YLR262C, strain YPT6, active compounds read low 0.843 | S. cerevisiae deletion strains, locus YLR268W, strain sec22, active compounds read low 0.923 | S. cerevisiae deletion strains, locus YLR320W, strain mms22, active compounds read low 1.01 | S. cerevisiae deletion strains, locus YLR330W, strain CHS5, active compounds read low 0.974 | S. cerevisiae deletion strains, locus YLR342W, strain FKS1 (second series), active compounds read low 0.957 | S. cerevisiae deletion strains, locus YLR342W, strain FKS1, active compounds read low 0.968 | S. cerevisiae deletion strains, locus YLR357W, strain rsc2, active compounds read low 0.998 | S. cerevisiae deletion strains, locus YLR370C, strain arc18, active compounds read low 0.964 | S. cerevisiae deletion strains, locus YLR371W, strain rom2, active compounds read low 1 | S. cerevisiae deletion strains, locus YLR384C, strain iki3, active compounds read low 0.973 | S. cerevisiae deletion strains, locus YML016C, strain PPZ1, active compounds read low 0.964 | S. cerevisiae deletion strains, locus YML032C, strain rad52, active compounds read low 1.02 | S. cerevisiae deletion strains, locus YML120C, strain ndi1, active compounds read low 0.971 | S. cerevisiae deletion strains, locus YML124C, strain tub3, active compounds read low 0.979 | S. cerevisiae deletion strains, locus YMR058W, strain fet3, active compounds read low 0.968 | S. cerevisiae deletion strains, locus YMR078C, strain ctf18, active compounds read low 0.975 | S. cerevisiae deletion strains, locus YMR125W, strain sto1, active compounds read low 0.958 | S. cerevisiae deletion strains, locus YMR129W, active compounds read low 0.96 | S. cerevisiae deletion strains, locus YMR205C, strain PFK2, active compounds read low 0.926 | S. cerevisiae deletion strains, locus YMR223W, strain ubp8, active compounds read low 1.01 | S. cerevisiae deletion strains, locus YMR231W, strain pep5, active compounds read low 0.972 | S. cerevisiae deletion strains, locus YMR263W, strain SAP30, active compounds read low 0.947 | S. cerevisiae deletion strains, locus YMR307W, strain GAS1, active compounds read low 1.08 | S. cerevisiae deletion strains, locus YNL067W, strain RPL9B, active compounds read low 0.957 | S. cerevisiae deletion strains, locus YNL071W, strain lat1, active compounds read low 0.961 | S. cerevisiae deletion strains, locus YNL128W, strain TEP1, active compounds read low 0.927 | S. cerevisiae deletion strains, locus YNL153C, strain GIM3, active compounds read low 0.951 | S. cerevisiae deletion strains, locus YNL183C, strain NPR1, active compounds read low 0.947 | S. cerevisiae deletion strains, locus YNL209W, strain ssb2, active compounds read low 0.986 | S. cerevisiae deletion strains, locus YNL233W, strain BNI4, active compounds read low 0.942 | S. cerevisiae deletion strains, locus YNL248C, strain rpa49, active compounds read low 0.952 | S. cerevisiae deletion strains, locus YNL250W, strain rad50, active compounds read low 0.99 | S. cerevisiae deletion strains, locus YNL271C, strain bni1, active compounds read low 0.991 | S. cerevisiae deletion strains, locus YNL298W, strain CLA4, active compounds read low 0.984 | S. cerevisiae deletion strains, locus YNL307C, strain MCK1, active compounds read low 0.948 | S. cerevisiae deletion strains, locus YNL322C, strain KRE1 (second series), active compounds read low 0.989 | S. cerevisiae deletion strains, locus YNL322C, strain KRE1, active compounds read low 0.965 | S. cerevisiae deletion strains, locus YNR049C, strain mso1, active compounds read low 0.98 | S. cerevisiae deletion strains, locus YNR052C, strain pop2, active compounds read low 0.98 | S. cerevisiae deletion strains, locus YOL006C, strain TOP1, active compounds read low 0.867 | S. cerevisiae deletion strains, locus YOL012C, strain htz1 0.968 | S. cerevisiae deletion strains, locus YOL147C, strain pex11, active compounds read low 0.987 | S. cerevisiae deletion strains, locus YOR001W, strain rrp6, active compounds read low 0.95 | S. cerevisiae deletion strains, locus YOR061W, strain CKA2, active compounds read low 0.944 | S. cerevisiae deletion strains, locus YOR069W, strain VPS5, active compounds read low 0.977 | S. cerevisiae deletion strains, locus YOR070C, strain gyp1, active compounds read low 0.968 | S. cerevisiae deletion strains, locus YOR080W, strain dia2, active compounds read low 0.978 | S. cerevisiae deletion strains, locus YOR083W, strain WHI5, active compounds read low 1.03 | S. cerevisiae deletion strains, locus YOR106W, strain vam3, active compounds read low 0.982 | S. cerevisiae deletion strains, locus YOR136W, strain idh2, active compounds read low 0.996 | S. cerevisiae deletion strains, locus YOR144C, strain elg1, active compounds read low 0.97 | S. cerevisiae deletion strains, locus YOR184W, strain ser1, active compounds read low 0.993 | S. cerevisiae deletion strains, locus YOR231W, strain MKK1, active compounds read low 0.964 | S. cerevisiae deletion strains, locus YOR265W, strain rbl2, active compounds read low 0.979 | S. cerevisiae deletion strains, locus YOR270C, strain vph1, active compounds read low 0.909 | S. cerevisiae deletion strains, locus YOR290C, strain snf2, active compounds read low 0.974 | S. cerevisiae deletion strains, locus YOR316C, strain cot1, active compounds read low 0.977 | S. cerevisiae deletion strains, locus YPL051W, strain arl3, active compounds read low 0.986 | S. cerevisiae deletion strains, locus YPL055C, strain LGE1, active compounds read low 0.866 | S. cerevisiae deletion strains, locus YPL078C, strain atp4, active compounds read low 0.97 | S. cerevisiae deletion strains, locus YPL106C, strain sse1, active compounds read low 1.02 | S. cerevisiae deletion strains, locus YPL240C, strain hsp82, active compounds read low 0.98 | S. cerevisiae deletion strains, locus YPL241C, strain CIN2, active compounds read low 0.968 | S. cerevisiae deletion strains, locus YPL256C, strain CLN2, active compounds read low 0.979 | S. cerevisiae deletion strains, locus YPR119W, strain clb2, active compounds read low 0.985 | S. cerevisiae deletion strains, locus YPR141C, strain kar3, active compounds read low 0.975 | S. cerevisiae deletion strains, locus YPR163C, strain tif3, active compounds read low 0.973 | S. cerevisiae deletion strains, locus YPR167C, strain met16, active compounds read low 0.971 | S. cerevisiae deletion strains, strain wtn01, active compounds read low 0.94 | S. cerevisiae strains, strain wild type, active compounds read low 0.967
active: S. cerevisiae deletion strains, locus YLR418C, strain cdc73, active compounds read low 0.838
